# Data taken from PubChem BioAssay (Tox21).
# Results filed as inconclusive are left out. Where a call stands in place of a potency, no number is given. The source holds several records for some structures; these can differ, active in one and inactive in another. Calls of active or inactive are those of the source. Unless noted, calls come from the whole dose curve; as a rule, active = well fitted curve in the direction sought with a large enough effect in the repeat runs; inconclusive = weak or mixed curves; inactive = no such curve, though single readings can be large; an effect the other way counts as inactive or inconclusive.
# Tests used:
# [1] = qHTS assay for small molecules that induce genotoxicity in human embryonic kidney cells expressing luciferase-tagged ATAD5 (AID 651632); note: nearly all actives have a fitted effect of over 15% in size
# Summary of the method: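 Reporter cells (HEK293T) express luciferase-tagged ATAD5, a protein that accumulates after DNA damage. Treat 16 hr at 37C/5% CO2, add Amplite, wait 30 min at RT, and read luminescence.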
# [2] = qHTS assay for small molecule agonists of the p53 signaling pathway - cell viability (AID 651633; calls by dose curve; note: nearly all actives have a fitted effect of over 30% in size; note: potency is the fitted concentration of half-maximal effect)
# Summary of the method: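 Viability counter-read: CellTiter-Glo luminescence (30 min, room temperature) in the same p53RE-bla plates. These plates had been exposed to compounds for 16 h at 37 C.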
# [3] = qHTS assay for small molecules that induce genotoxicity in human embryonic kidney cells expressing luciferase-tagged ATAD5 - cell viability (AID 651634; calls by dose curve; note: nearly all actives have a fitted effect of over 25% in size)
# Summary of the method: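 Seeding of 2,000 HEK293T ATAD5-luciferase cells per well preceded pin-tool compound transfer. Plates sat 15.5 hr at 37C under 5% CO2, then fluorescence was read after 30 min with CellTiter-Fluor.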
# [4] = qHTS assay to test for compound auto fluorescence at 590 nm (red) in HepG2 cells (AID 720674)
# Summary of the method: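 1 hr compound incubation on HepG2 cells, 37 C, 5% CO2; plate read ex 540 nm / em 590 nm; intensities reported as Rose Bengal sodium equivalents.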
# [5] = qHTS assay to test for compound auto fluorescence at 535 nm (green) in HepG2 cells (AID 720675)
# [6] = qHTS assay to test for compound auto fluorescence at 460 nm (blue) in HEK293 cells (AID 720678)
# Summary of the method: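 After cell attachment (4-5 hr, 37C), compounds were pinned onto HEK293 monolayers in 10% dialyzed FBS medium. The blue channel (405/460 nm) was read following overnight culture. Equivalency was calculated against triamterene.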
# [7] = qHTS assay to test for compound auto fluorescence at 590 nm (red) in HEK293 cells (AID 720679)
# Summary of the method: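 Plates of HEK293 cells (10% dialyzed FBS) are treated with 23 nL compound or DMSO vehicle after a 4-5 hr attachment period, incubated overnight at 37C, and read for red fluorescence at 540/590nm.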
# [8] = qHTS assay to test for compound auto fluorescence at 535 nm (green) in HEK293 cell free culture (AID 720682)
# Summary of the method: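 Steps: dispense DMEM/10% FBS into empty wells; pin in compound or DMSO; measure fluorescence at 485/535 nm. Values are fluorescein equivalents.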
# [9] = qHTS assay to test for compound auto fluorescence at 590 nm (red) in HEK293 cell free culture (AID 720683)
# Summary of the method: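 Red-channel autofluorescence of compounds in culture medium (DMEM, 10% FBS), no cells, measured at 540/590 nm. Rose Bengal sodium is the reference fluorophore for equivalence.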
# [10] = qHTS assay to test for compound auto fluorescence at 590 nm (red) in HepG2 cell free culture (AID 720684)
# Summary of the method: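 Steps: dispense MEM/10% FBS medium, no cells; pin compound or DMSO vehicle; read red channel, Ex/Em 540/590 nm. Output given as Rose Bengal sodium equivalents.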
# [11] = qHTS assay to test for compound auto fluorescence at 460 nm (blue) in HepG2 cell free culture (AID 720685)
# Summary of the method: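 Compound (23 nL) or DMSO pinned into cell-free MEM with 10% FBS; blue fluorescence read at 405/460 nm excitation/emission, expressed as auto-fluorescence equivalency to triamterene.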
# [12] = qHTS assay to test for compound auto fluorescence at 535 nm (green) in HepG2 cell free culture (AID 720686)
# [13] = qHTS assay to test for compound auto fluorescence at 460 nm (blue) in HepG2 cells (AID 720687)
# Summary of the method: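 Blue-channel autofluorescence (Ex/Em 405/460 nm, triamterene-equivalent) was measured after 1 hr compound exposure at 37 C, 5% CO2. Cells were HepG2, plated overnight at 37 C in MEM plus 10% FBS.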
# [14] = target: Glucocorticoid receptor (Homo sapiens) (UniProt P04150); assay: qHTS assay to identify small molecule agonists of the glucocorticoid receptor (GR) signaling pathway (AID 720691; active = well fitted activation curve with a large enough effect in the signal ratio in the repeat runs, not every such curve was filed as active; the % refers to the signal ratio; note: potency is the fitted concentration of half-maximal effect)
# Chain of Glucocorticoid receptor (Homo sapiens) (P04150 whole entry, looked up): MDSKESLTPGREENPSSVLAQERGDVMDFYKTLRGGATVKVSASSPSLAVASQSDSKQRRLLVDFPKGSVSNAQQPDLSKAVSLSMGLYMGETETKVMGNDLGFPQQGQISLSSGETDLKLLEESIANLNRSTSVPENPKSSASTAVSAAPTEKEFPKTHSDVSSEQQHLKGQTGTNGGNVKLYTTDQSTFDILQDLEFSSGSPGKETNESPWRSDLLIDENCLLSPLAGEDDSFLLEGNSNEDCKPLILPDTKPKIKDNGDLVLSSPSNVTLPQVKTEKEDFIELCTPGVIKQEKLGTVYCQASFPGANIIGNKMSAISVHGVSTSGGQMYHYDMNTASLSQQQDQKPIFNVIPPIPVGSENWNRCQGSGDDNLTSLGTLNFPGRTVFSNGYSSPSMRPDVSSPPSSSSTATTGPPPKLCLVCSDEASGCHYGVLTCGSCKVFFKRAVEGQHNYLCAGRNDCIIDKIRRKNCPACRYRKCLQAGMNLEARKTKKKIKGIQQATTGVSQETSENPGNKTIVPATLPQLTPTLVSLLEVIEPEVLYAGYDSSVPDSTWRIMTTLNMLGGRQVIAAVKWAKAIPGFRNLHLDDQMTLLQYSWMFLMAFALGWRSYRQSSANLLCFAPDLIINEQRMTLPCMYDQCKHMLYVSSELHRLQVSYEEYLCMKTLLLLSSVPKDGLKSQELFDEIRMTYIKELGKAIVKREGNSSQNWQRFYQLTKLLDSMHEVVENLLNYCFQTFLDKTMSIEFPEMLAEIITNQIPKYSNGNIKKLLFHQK
# Summary of the method: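 Reporter read-out: fluorescence intensity following 2 h room-temperature LiveBLAzer B/G FRET substrate loading. Prior step: GR-bla HeLa cells held 4 h, then treated 18 h at 37 C.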
# [15] = target: Glucocorticoid receptor (Homo sapiens) (UniProt P04150); assay: qHTS assay to identify small molecule antagonists of the glucocorticoid receptor (GR) signaling pathway (AID 720692; active = well fitted inhibition curve with a large enough effect in the signal ratio in the repeat runs, not every such curve was filed as active; the % refers to the signal ratio; note: potency is the fitted concentration of half-maximal effect)
# Summary of the method: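 Dexamethasone (5 nM final) stimulated a stably integrated GRE-beta-lactamase reporter in HeLa cells during 18 h co-incubation with compounds; signal was quantified as fluorescence intensity of B/G FRET substrate after 2 h.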
# [16] = qHTS assay for small molecule disruptors of the mitochondrial membrane potential (AID 720635); note: potency is the fitted concentration of half-maximal effect
# Summary of the method: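 Mitochondrial membrane potential tracked with Mito-MPS dye, red aggregates (ex 540/em 590 nm) against green monomers (ex 490/em 535 nm). Compound treatment 1 hr at 37C, dye 30 min in HepG2.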
# [17] = qHTS assay to test for compound auto fluorescence at 460 nm (blue) in HEK293 cell free culture (AID 720681)
# Summary of the method: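 Blue fluorescence (Ex 405/Em 460 nm, triamterene-equivalent) was read immediately after pin transfer of compound or DMSO into medium (DMEM, 10% FBS) without cells.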
# [18] = qHTS assay for small molecule disruptors of the mitochondrial membrane potential - cell viability (AID 720634; calls by dose curve;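 note: human HepG2 liver cancer cells; series mostly up to about 83 µM; nearly all actives have a fitted effect of over 20% in size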)
# Summary of the method: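 Measuring cytotoxicity alongside mitochondrial potential, the screen quantified ATP by luminescence in HepG2 cells after 1 hr compound incubation and a 30 min room-temperature CellTiter-Glo step.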
# [19] = qHTS assay to test for compound auto fluorescence at 535 nm (green) in HEK293 cells (AID 720680)
structure (smiles),measurement,setting,value
CC(N)CN (centres undefined),Potency,[1],inactive
same,Potency,[2],inactive
same,Potency,[3],inactive
same,outcome,[4],inactive
same,outcome,[5],inactive
same,Potency,[6],inactive
same,outcome,[7],inactive
same,outcome,[8],inactive
same,outcome,[9],inactive
same,outcome,[10],inactive
same,Potency,[11],inactive
same,outcome,[12],inactive
same,Potency,[13],inactive
same,Potency,[14],inactive
same,Potency,[15],inactive
O=C(c1ccc(O)cc1)c1ccc(Cl)cc1,Potency,[1],inactive
same,Potency,[2],inactive
same,Potency,[3],inactive
same,Potency,[16],15.7 µM (active)
same,outcome,[4],inactive
same,outcome,[5],inactive
same,Potency,[6],inactive
same,outcome,[7],inactive
same,Potency,[17],inactive
same,outcome,[8],inactive
same,outcome,[9],inactive
same,outcome,[10],inactive
same,Potency,[11],inactive
same,outcome,[12],inactive
same,Potency,[13],inactive
same,Potency,[14],inactive
CC1=CC(O)CC(C)(C)C1 (centres undefined),Potency,[1],inactive
same,Potency,[2],inactive
same,Potency,[3],inactive
same,Potency,[18],inactive
same,outcome,[4],inactive
same,outcome,[5],inactive
same,Potency,[6],inactive
same,outcome,[7],inactive
same,outcome,[19],inactive
same,Potency,[17],inactive
same,outcome,[8],inactive
same,outcome,[9],inactive
same,outcome,[10],inactive
same,Potency,[11],inactive
same,Potency,[13],inactive
same,Potency,[14],inactive
same,Potency,[15],inactive
OC/C(Br)=C(\Br)CO,Potency,[1],inactive
same,Potency,[2],inactive
same,Potency,[3],inactive
same,Potency,[18],inactive
same,outcome,[4],inactive
same,outcome,[5],inactive
same,Potency,[6],inactive
same,outcome,[7],inactive
same,Potency,[17],inactive
same,outcome,[8],inactive
same,outcome,[9],inactive
same,outcome,[10],inactive
same,Potency,[11],inactive
same,outcome,[12],inactive
same,Potency,[13],inactive
same,Potency,[14],inactive
same,Potency,[15],inactive
Oc1cc(O)c(Cl)cc1Cl,Potency,[1],inactive
same,Potency,[2],inactive
same,Potency,[3],inactive
same,Potency,[16],7.03 µM (active)
same,outcome,[4],inactive
same,outcome,[5],inactive
same,Potency,[6],inactive
same,outcome,[7],inactive
same,outcome,[19],inactive
same,Potency,[17],inactive
same,outcome,[8],inactive
same,outcome,[9],inactive
same,outcome,[10],inactive
same,Potency,[11],inactive
same,Potency,[14],inactive
same,Potency,[15],inactive
CC(=O)[C@H]1CC[C@H]2[C@@H]3C=CC4=CC(=O)CC[C@@]4(C)[C@@H]3CC[C@]12C,Potency,[1],inactive
same,Potency,[2],inactive
same,Potency,[3],inactive
same,Potency,[18],inactive
same,"fluorescence, relative to Rose Bengal",[4],-0.279% [at 18.6 µM] (inactive)
same,"fluorescence, % of fluorescein control",[5],-0.0643% [at 18.6 µM] (inactive)
same,"fluorescence, % of triamterene",[6],-0.137% [at 18.6 µM] (inactive)
same,"fluorescence, % of fluorescent control",[7],-0.3% [at 18.6 µM] (inactive)
same,"fluorescence, % of fluorescent control",[17],-0.214% [at 18.6 µM] (inactive)
same,activity change,[8],-0.278% [at 18.6 µM] (inactive)
same,"fluorescence, % of fluorescent control",[9],-0.0895% [at 18.6 µM] (inactive)
same,"fluorescence, % of Rose Bengal",[10],-0.458% [at 18.6 µM] (inactive)
same,"fluorescence, % of fluorescent control",[11],-0.0065% [at 18.6 µM] (inactive)
same,"fluorescence, % of fluorescein control",[12],-0.0891% [at 18.6 µM] (inactive)
same,"fluorescence, % of fluorescent control",[13],0.0499% [at 18.6 µM] (inactive)
same,Potency,[14],0.0007 µM (active)
same,Potency,[15],1.82 µM (active)
CC1CN(c2cc3c(cc2F)c(=O)c(C(=O)O)cn3-c2ccc(F)cc2F)CCN1 (centres undefined),Potency,[1],inactive
same,Potency,[2],inactive
same,Potency,[3],inactive
same,Potency,[18],inactive
same,outcome,[4],inactive
same,Potency,[6],inactive
same,outcome,[7],inactive
same,outcome,[19],inactive
same,Potency,[17],inactive
same,outcome,[8],inactive
same,outcome,[9],inactive
same,outcome,[10],inactive
same,Potency,[11],inactive
same,Potency,[14],inactive
same,Potency,[15],inactive
C1COCO1,Potency,[1],inactive
same,Potency,[2],inactive
same,Potency,[3],inactive
same,Potency,[18],inactive
same,outcome,[4],inactive
same,Potency,[6],inactive
same,outcome,[7],inactive
same,outcome,[19],inactive
same,Potency,[17],inactive
same,outcome,[8],inactive
same,outcome,[9],inactive
same,Potency,[11],inactive
same,outcome,[12],inactive
same,Potency,[13],inactive
same,Potency,[14],inactive
same,Potency,[15],inactive
CCCCC(CC)C(=O)OCCOCCOCCOCCOC(=O)C(CC)CCCC (centres undefined),Potency,[1],inactive
same,Potency,[2],inactive
same,Potency,[3],inactive
same,Potency,[18],inactive
same,outcome,[4],inactive
same,outcome,[5],inactive
same,Potency,[6],inactive
same,outcome,[7],inactive
same,outcome,[19],inactive
same,Potency,[17],inactive
same,outcome,[8],inactive
same,outcome,[9],inactive
same,outcome,[10],inactive
same,Potency,[11],inactive
same,outcome,[12],inactive
same,Potency,[13],inactive
same,Potency,[14],inactive
same,Potency,[15],inactive
Cc1ccc(/C=N/n2c(-c3ccccc3)csc2=S)cc1,Potency,[1],inactive
same,Potency,[2],inactive
same,Potency,[3],inactive
same,Potency,[16],18.8 µM (active)
same,outcome,[4],inactive
same,outcome,[5],inactive
same,Potency,[6],inactive
same,outcome,[7],inactive
same,outcome,[19],inactive
same,Potency,[17],inactive
same,outcome,[8],inactive
same,outcome,[9],inactive
same,outcome,[10],inactive
same,Potency,[11],inactive
same,Potency,[13],inactive
same,Potency,[14],inactive
Cc1ccc(S(=O)(=O)NC2CCCCC2)cc1,Potency,[1],inactive
same,Potency,[16],21.5 µM (active)
same,outcome,[4],inactive
same,Potency,[6],inactive
same,outcome,[7],inactive
same,outcome,[19],inactive
same,outcome,[8],inactive
same,outcome,[9],inactive
same,outcome,[10],inactive
same,Potency,[11],inactive
same,outcome,[12],inactive
same,Potency,[13],inactive
same,Potency,[14],inactive
same,Potency,[15],inactive
COc1cc2ncnc(Nc3ccc(F)c(Cl)c3)c2cc1OCCCN1CCOCC1,Potency,[1],inactive
same,outcome,[4],inactive
same,outcome,[5],inactive
same,Potency,[6],inactive
same,outcome,[7],inactive
same,outcome,[19],inactive
same,Potency,[17],inactive
same,outcome,[8],inactive
same,outcome,[9],inactive
same,outcome,[10],inactive
same,Potency,[11],inactive
same,outcome,[12],inactive
same,Potency,[14],inactive
CCc1cccc(N(C)C(N)=Nc2cccc3ccccc23)c1,Potency,[2],inactive
same,Potency,[3],inactive
same,Potency,[18],inactive
same,Potency,[16],inactive
same,outcome,[4],inactive
same,outcome,[5],inactive
same,Potency,[6],inactive
same,outcome,[19],inactive
same,outcome,[8],inactive
same,outcome,[9],inactive
same,Potency,[11],inactive
same,outcome,[12],inactive
same,Potency,[13],inactive
same,Potency,[14],inactive
same,Potency,[15],inactive
CCc1nn(CCCN2CCN(c3cccc(Cl)c3)CC2)c(=O)n1CCOc1ccccc1,Potency,[1],inactive
same,Potency,[2],26.6 µM (active) and inactive
same,Potency,[18],inactive
same,outcome,[4],inactive
same,Potency,[6],inactive
same,outcome,[7],inactive
same,outcome,[19],inactive
same,Potency,[17],inactive
same,outcome,[8],inactive
same,outcome,[9],inactive
same,outcome,[10],inactive
same,Potency,[11],inactive
same,outcome,[12],inactive
same,Potency,[13],inactive
